From PubChem
USP17 inh – inhibitors of human USP17 deubiquitinase; 47,000 tested, 6.5% active; inhibition, % at 50 µM; AID 1645855, 2021; Ubiquitin carboxyl-terminal hydrolase 17-like protein 5 (Homo sapiens), A8MUK1; purified USP17, Ub-rhodamine cleavage fluorescence, 3 h
USP8 inh – inhibitors of human USP8 deubiquitinase. Ubiquitin carboxyl-terminal hydrolase 8 (Homo sapiens), P40818. inhibition, % at 20 µM. 47,000 tested, 4.2% active. purified USP8, Ub-rhodamine cleavage fluorescence, 30 min
USP10 inh – inhibitors of human USP10 deubiquitinase; Ubiquitin carboxyl-terminal hydrolase 10 (Homo sapiens), Q14694; purified USP10, Ub-rhodamine fluorescence, 60 min; inhibition, % at 20 µM; 47,000 tested, 1.1% active; AID 1645856, 2021
USP28 inh – inhibitors of human USP28 deubiquitinase; AID 1645857, 2021; 47,000 tested, 3% active; inhibition, % at 25 µM; purified USP28, Ub-rhodamine cleavage fluorescence, 30 min
USP30 inh – inhibitors of human USP30 deubiquitinase | AID 1645860, 2021 | Ubiquitin carboxyl-terminal hydrolase 30 (Homo sapiens), Q70CQ3 | 47,000 tested, 5.3% active | purified USP30, Ub-rhodamine cleavage fluorescence | inhibition, % at 25 µM
Target sequence (Q70CQ3 whole entry, looked up): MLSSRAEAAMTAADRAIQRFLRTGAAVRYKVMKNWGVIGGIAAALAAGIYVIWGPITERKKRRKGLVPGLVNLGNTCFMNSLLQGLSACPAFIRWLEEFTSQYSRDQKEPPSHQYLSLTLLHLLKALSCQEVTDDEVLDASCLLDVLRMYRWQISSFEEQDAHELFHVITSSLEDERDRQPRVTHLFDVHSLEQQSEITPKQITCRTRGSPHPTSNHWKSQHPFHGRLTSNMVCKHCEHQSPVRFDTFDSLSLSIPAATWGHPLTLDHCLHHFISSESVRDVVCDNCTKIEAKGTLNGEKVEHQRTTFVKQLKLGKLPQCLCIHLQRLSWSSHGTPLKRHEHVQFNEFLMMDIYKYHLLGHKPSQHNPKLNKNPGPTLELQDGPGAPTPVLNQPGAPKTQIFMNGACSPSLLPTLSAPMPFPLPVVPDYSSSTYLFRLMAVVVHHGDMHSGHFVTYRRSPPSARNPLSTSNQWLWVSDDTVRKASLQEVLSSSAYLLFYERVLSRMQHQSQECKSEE
* marks the source's active call; other numbers are inactive results; / = no result shown. A selection: hits, their analogues and other compounds. The true share with any hit is near 14%. Cut-off read from the data, not from the text of the source: active = inhibition above about 30%; inactive = the rest.

SMILES	USP17 inh	USP8 inh	USP10 inh	USP28 inh	USP30 inh
COc1ccc(-c2cc(C(=O)Nc3ccc4c(c3)OCO4)c3ccccc3n2)cc1	12	6	0	-13	-55
COc1ccc(C)cc1NC(=O)C(Sc1nnc(C2CC2)n1Cc1ccccc1)c1ccccc1 (centres undefined)	22	25	4	30*	37*
COc1cccc(CNC(=O)C2CCCN(c3nnc(N4CCCC4=O)s3)C2)c1OC (centres undefined)	-7	-25	0	-16	9
O=S1(=O)CCN(CC2CCCO2)c2c(Oc3ccc(F)cc3)nc(F)c(Cl)c21 (centres undefined)	34*	70*	9	14	11
Fc1ccc(-c2cn3c4ccccc4n(Cc4ccc(Cl)cc4)c3n2)cc1	46*	62*	-4	29	-12
O=C(NCCn1c(=O)n(Cc2ccccc2)c2cccnc21)C1CCCO1 (centres undefined)	-9	5	-3	-9	-10
CCCc1cc(=O)n2[nH]c(-c3ccccc3)cc2n1	-14	-3	1	-9	-8
CC(=O)O[C@H]1CC[C@]2(C)[C@H]3Cc4c(O)cc5c(c4O[C@]3(C)CC[C@H]2C1(C)C)CNC5=O	34*	-7	1	29	0
Cc1cc2c3c([nH]c2cc1S(=O)(=O)N1CCCCC1C)CC(C)(C)CC3=O (centres undefined)	3	14	7	-6	5
COc1ccccc1CNC(=O)C1c2ccccc2CC(=O)N1C(C)C (centres undefined)	3	4	-4	-6	-3
COc1ccccc1-c1nc(-c2cn(-c3cccc(Cl)c3)nn2)no1	-18	96*	71*	20	46*
Cc1cccc(C)c1NC(=O)Cn1cccc(-c2nc(-c3ccccc3)no2)c1=O	-4	7	2	-1	1
CN1C(=O)c2ccccc2C(C(=O)Nc2nc3ccccc3s2)C1c1cccs1 (centres undefined)	37*	-25	1	-8	-15
Cc1ccc(NC(=O)Cn2c(=O)n(CCC(=O)NCCc3ccc(Cl)cc3)c(=O)c3ccccc32)cc1	16	18	6	15	20
O=C1CC(c2ccccc2)N(c2ccnc(C3CC3)n2)CCN1 (centres undefined)	-17	3	-3	/	/
O=S(=O)(Nc1ccc2[nH]ncc2c1)c1ccc(Cl)cc1F	19	37*	1	5	7
COCCN1CC=CCC2(CCN(Cc3ccc(N4CCCC4)cc3)CC2)C1=O	-20	-5	-5	-28	-78
Cc1cccc(-n2ncc(C(=O)Nc3cccc(F)c3)c2-n2cccc2)c1	11	15	5	16	34*
CN1CCCC12CCCN(C(=O)c1ccc(C(F)(F)F)cc1)C2 (centres undefined)	-4	-42	-1	-4	8
CC(C)CC(=O)N1CC(c2nc(-c3ccccc3)no2)C2(CCOCC2)C1 (centres undefined)	2	-8	-1	-12	-8
Cc1ccc2[nH]c(=O)c(-c3noc(-c4ccc([N+](=O)[O-])cc4)n3)cc2c1	48*	-3	1	10	42*
O=c1c(NCc2ccccc2Cl)nccn1Cc1ccc(F)cc1	19	21	9	30*	30*
COc1ccc(-n2nnnc2CN2CCN(S(=O)(=O)c3ccc(Cl)cc3)CC2)cc1	40*	16	10	16	47*
COC(=O)c1cc2occc2n1Cc1nc(-c2cccc(C)c2)oc1C	-28	-23	-3	-3	-22
CC(C)c1ccc(N2CCN(CC3CCCCC3)C2=O)cc1	-3	1	5	1	-5
SMILES	USP17 inh	USP8 inh	USP10 inh	USP28 inh	USP30 inh
O=C(NCc1cccnc1)C1CCCN(c2nnc3ccc(Cl)cn23)C1 (centres undefined)	13	22	-2	11	12
CC(=O)c1cccc(NC(=O)COC(=O)c2c3c(nc4ccccc24)CCCC3)c1	-2	-7	3	-1	-19
Cc1cccc(C(=O)Nc2c(C)nn(Cc3cccc4ccccc34)c2C)c1	24	13	0	31*	19
CCn1cc2nc(SCC(=O)NC3CCCC3)n(Cc3ccc(C)cc3)c(=O)c2n1	63*	6	0	12	70*
CCN(CC(=O)Nc1cc(C)on1)c1cccc2ccccc12	88*	90*	5	23	27
O=C(Cc1ccc(-n2c(=O)c3ccccc3n(Cc3cccc(F)c3)c2=O)cc1)NC1CCCC1	-1	21	16	4	-25
COc1cccc(-c2noc(N3CCN(c4ccccc4F)CC3)n2)c1OC	0	-6	0	-2	-3
CCOc1cccc(-c2noc(-c3nn(-c4cccc(C)c4)ccc3=O)n2)c1	1	88*	9	-7	-3
NC(=O)CN1CCCn2c(nc3ccccc32)C1Cc1ccccc1 (centres undefined)	-2	-16	0	-8	0
CC(=O)N1CCOc2cc(S(=O)(=O)N3CCCC3c3cc(C(C)C)on3)ccc21 (centres undefined)	0	5	0	40*	14
CCCn1nnc2cc(S(=O)(=O)N3CCCCC3C(=O)O)ccc21 (centres undefined)	3	5	1	-5	11
O=C(c1ccn[nH]1)N1CC[C@@H]2CN(Cc3ccc(Cl)cc3)S(=O)(=O)[C@@H]2CC1	1	2	2	-5	8
CC1=C(C(=O)Nc2ccccc2)C(c2cccnc2)n2c(nc3ccccc32)N1 (centres undefined)	45*	1	-2	17	18
O=C(COc1cccc2c1CCN(Cc1cccnc1)C2=O)Nc1ccc2c(c1)OCCO2	59*	-88	-2	90*	5
COc1ccc(OC)c(NC(=O)C2Oc3ccccc3NC2=O)c1 (centres undefined)	-11	-1	1	51*	0
CN1CCCC12CCCN(C(=O)c1ccc(Cl)cc1)C2 (centres undefined)	-4	-51	3	-11	-3
Cc1ccc(C)c(NC(=O)C(Sc2nnc(C)n2Cc2ccccc2)c2ccccc2)c1 (centres undefined)	/	14	5	16	30*
O=C(Nc1ncc(CN2CCOCC2)s1)C(c1ccccc1)c1ccccc1	-12	-15	-3	8	-89
Cc1nc(SCC(=O)Nc2ccc(S(N)(=O)=O)cc2)c2cnn(-c3ccccc3)c2n1	-29	-22	41*	-34	-73
Cc1ccc(Nc2nc(O)c(CC(=O)Nc3ccccc3C)s2)cc1C	74*	90*	36*	4	15
CCN(CC)S(=O)(=O)c1ccc(/C(=C\Nc2ccc(Cl)cc2)c2ncc(C(F)(F)F)cc2Cl)s1	13	36*	3	4	-11
Cc1ccc(CS(=O)(=O)c2cn(CC(=O)Nc3cccc(F)c3)c3ccccc23)cc1	9	25	3	2	-38
CCN1CCC2(CN(C(=O)N(C)C)CC23CCN(C(=O)c2ccccc2)CC3)C1=O (centres undefined)	0	-41	1	-9	-3
CCOC(=O)Cc1ccc(NC(=O)Nc2ccc3snnc3c2)cc1	27	-1	1	13	-21
O=C(NCCc1ccccc1)c1nnn(Cc2cccc(Cl)c2)c1-n1cccc1	15	8	0	78*	-41
